Experimental data from the supplement of paper PMC10849652.
Targets with a hit are over-represented here; the source holds about 7,900 in all. About 0.6% of all pairs of compound and target were hits. A number with no mark means an inactive call.

Assays:
Experiment in all cases: log2 fold change, soluble protein after heating vs DMSO (PISA); higher = thermal stabilisation; K562 cells, 10 uM, 30 min; active = over 0.2 and 3.5 SD of the protein, either way, in both replicates (recomputed)
[1] = compound: CC[C@@H]1C(=O)N(C)c2cnc(Nc3ccc(C(=O)NC4CCN(C)CC4)cc3OC)nc2N1C1CCCC1
Outline: (§1)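 K562 cells at 2×10^6 cells/mL were treated with 10 μM compound for 30 min. Aliquots were heated for 3 min across 48°C-58°C, pooled, and extracted in PBS with 0.5% NP-40 at 4°C; soluble protein was the supernatant after 21,000xg for 90 min. Soluble protein was quantified by TMTpro 16plex LC-MS/MS with channel sums equalised, and reported as log2 fold change in thermal stability against DMSO controls, with values from duplicates.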

volasertib = compound: CC[C@@H]1C(=O)N(C)c2cnc(Nc3ccc(C(=O)N[C@H]4CC[C@H](N5CCN(CC6CC6)CC5)CC4)cc3OC)nc2N1C(C)C [volasertib]
Outline: as §1

[2] = compound: CC[C@H](C)N1C=C(C2=C(C=C(C=C21)C3=CN=C(C=C3)N4CCNCC4)C(=O)NCC5=C(C=C(NC5=O)C)C)C
Outline: as §1

epoxomicin = compound: CC[C@H](C)[C@@H](C(=O)N[C@@H]([C@@H](C)O)C(=O)N[C@@H](CC(C)C)C(=O)[C@]1(CO1)C)NC(=O)[C@H]([C@@H](C)CC)N(C)C(=O)C [epoxomicin]
Outline: as §1

[3] = compound: CCn1c(C(=O)N(C2CC2)C2CC2)cc2c3c(ncn3C)c(Nc3cc(C)n(C)n3)nc21
Outline: as §1

[4] = compound: CCn1cc(-c2ccnc3[nH]c(-c4cccc(CN(C)C)c4)cc23)c(-c2ccc(NC(=O)N(C)C)cc2)n1
Outline: as §1

[5] = compound: CN(C)CC(=O)Nc1ccc2[nH]c(=O)c3ccccc3c2c1
Outline: as §1

rosiglitazone = compound: CN(CCOC1=CC=C(C=C1)C[C@H]2C(=O)NC(=O)S2)C3=CC=CC=N3 (racemic) [rosiglitazone]
Outline: as §1

[6] = compound: CN1C2=C(C3=C1C(=O)N(N=C3)CC4=CC(=CC=C4)N)SC(=C2)S(=O)C
Outline: as §1

[7] = compound: CN1CCC(CNc2ccc3ncc(-c4cccc(OC(F)(F)F)c4)n3n2)CC1
Outline: as §1

UniProt Q6XR72, sequence (Q6XR72 whole entry, looked up): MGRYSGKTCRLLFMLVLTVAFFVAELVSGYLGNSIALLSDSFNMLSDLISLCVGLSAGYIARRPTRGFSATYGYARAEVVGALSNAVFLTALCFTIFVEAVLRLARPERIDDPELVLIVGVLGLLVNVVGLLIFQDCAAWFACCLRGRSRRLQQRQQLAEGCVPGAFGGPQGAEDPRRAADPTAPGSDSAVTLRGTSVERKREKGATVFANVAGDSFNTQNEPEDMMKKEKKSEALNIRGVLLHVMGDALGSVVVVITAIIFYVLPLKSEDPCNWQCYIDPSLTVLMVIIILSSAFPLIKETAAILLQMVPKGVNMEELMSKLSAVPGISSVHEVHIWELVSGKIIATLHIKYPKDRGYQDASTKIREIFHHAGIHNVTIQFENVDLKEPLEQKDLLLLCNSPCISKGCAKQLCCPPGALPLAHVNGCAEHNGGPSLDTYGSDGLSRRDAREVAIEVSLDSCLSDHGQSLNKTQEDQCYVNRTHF
UniProt O60493, sequence (O60493 whole entry, looked up): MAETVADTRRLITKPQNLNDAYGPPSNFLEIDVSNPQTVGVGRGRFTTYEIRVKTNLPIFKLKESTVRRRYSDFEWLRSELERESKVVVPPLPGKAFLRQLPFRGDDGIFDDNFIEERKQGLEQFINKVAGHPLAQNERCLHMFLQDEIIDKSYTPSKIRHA
UniProt Q08170, sequence (Q08170 whole entry, looked up): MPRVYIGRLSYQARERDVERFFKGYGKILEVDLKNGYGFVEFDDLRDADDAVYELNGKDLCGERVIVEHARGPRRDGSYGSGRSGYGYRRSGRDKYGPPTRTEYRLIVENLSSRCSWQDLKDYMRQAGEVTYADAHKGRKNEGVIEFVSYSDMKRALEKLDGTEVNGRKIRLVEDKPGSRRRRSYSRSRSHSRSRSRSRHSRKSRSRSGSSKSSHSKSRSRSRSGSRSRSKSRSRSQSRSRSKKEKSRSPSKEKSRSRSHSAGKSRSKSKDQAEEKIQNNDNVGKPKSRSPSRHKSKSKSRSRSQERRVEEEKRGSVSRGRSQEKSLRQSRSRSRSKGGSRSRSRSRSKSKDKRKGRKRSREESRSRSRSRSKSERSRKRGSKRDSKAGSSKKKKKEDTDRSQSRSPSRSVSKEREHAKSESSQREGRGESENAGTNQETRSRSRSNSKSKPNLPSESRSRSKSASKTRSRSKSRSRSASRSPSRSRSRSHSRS
UniProt P04920, sequence (P04920 whole entry, looked up): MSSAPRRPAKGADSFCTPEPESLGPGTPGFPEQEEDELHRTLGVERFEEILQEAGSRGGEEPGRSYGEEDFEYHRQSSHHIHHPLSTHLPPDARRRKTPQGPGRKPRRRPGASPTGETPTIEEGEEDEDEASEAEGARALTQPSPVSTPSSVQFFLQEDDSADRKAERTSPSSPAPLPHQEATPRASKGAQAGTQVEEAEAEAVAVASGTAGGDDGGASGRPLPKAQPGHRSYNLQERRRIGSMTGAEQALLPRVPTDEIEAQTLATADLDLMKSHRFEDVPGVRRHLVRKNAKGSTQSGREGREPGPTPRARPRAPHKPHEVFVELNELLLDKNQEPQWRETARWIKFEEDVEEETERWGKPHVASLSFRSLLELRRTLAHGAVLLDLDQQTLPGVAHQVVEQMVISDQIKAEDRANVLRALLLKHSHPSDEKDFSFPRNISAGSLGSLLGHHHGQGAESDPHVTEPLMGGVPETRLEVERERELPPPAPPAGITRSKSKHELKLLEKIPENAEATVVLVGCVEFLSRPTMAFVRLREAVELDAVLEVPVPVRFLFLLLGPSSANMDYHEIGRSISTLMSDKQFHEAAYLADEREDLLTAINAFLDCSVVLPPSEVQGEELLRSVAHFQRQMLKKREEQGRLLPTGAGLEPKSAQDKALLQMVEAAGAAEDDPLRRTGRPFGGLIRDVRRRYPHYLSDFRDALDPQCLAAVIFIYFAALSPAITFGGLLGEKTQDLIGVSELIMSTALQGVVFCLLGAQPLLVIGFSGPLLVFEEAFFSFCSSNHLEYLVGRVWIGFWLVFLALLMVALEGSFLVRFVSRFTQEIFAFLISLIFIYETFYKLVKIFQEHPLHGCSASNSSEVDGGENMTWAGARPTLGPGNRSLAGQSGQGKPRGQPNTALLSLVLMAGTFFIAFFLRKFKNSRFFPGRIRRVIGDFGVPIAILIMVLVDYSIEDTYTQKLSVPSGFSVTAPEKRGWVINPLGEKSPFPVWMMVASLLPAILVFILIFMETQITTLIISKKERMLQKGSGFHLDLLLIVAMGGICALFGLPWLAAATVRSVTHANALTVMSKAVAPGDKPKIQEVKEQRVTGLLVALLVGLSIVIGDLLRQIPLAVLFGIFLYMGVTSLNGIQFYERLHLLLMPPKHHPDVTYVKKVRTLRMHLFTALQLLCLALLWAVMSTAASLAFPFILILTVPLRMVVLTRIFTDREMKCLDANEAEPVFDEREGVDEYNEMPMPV
UniProt Q00059, sequence (Q00059 whole entry, looked up): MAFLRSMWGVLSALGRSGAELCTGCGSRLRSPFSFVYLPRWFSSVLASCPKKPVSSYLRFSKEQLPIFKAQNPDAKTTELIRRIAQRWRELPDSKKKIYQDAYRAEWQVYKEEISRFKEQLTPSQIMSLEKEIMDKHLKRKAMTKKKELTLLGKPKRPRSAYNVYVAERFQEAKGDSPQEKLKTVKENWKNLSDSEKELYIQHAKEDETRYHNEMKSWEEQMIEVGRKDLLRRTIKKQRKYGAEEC
UniProt Q9Y5X1, sequence (Q9Y5X1 whole entry, looked up): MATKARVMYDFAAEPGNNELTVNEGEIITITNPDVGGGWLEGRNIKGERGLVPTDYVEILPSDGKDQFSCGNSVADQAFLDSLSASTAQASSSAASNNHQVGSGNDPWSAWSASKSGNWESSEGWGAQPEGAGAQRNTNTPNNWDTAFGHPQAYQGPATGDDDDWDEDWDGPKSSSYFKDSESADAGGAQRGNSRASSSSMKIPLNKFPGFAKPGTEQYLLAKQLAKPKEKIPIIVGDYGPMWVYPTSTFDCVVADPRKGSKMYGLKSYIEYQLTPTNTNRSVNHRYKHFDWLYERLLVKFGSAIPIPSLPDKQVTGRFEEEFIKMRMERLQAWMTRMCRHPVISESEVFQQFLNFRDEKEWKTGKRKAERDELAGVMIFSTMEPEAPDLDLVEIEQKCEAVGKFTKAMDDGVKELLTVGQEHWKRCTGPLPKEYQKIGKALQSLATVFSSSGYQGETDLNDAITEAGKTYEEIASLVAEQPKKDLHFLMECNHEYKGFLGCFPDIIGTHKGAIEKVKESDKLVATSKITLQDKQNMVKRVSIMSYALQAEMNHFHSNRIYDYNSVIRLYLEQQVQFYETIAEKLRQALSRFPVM
UniProt Q9BVV7, sequence (Q9BVV7 whole entry, looked up): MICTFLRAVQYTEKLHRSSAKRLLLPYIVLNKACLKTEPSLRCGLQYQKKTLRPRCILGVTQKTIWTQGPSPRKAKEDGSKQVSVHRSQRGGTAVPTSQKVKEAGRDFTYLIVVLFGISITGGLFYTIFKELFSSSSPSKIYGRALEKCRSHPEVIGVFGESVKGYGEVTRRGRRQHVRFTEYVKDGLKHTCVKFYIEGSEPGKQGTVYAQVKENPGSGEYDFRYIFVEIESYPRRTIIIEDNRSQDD
UniProt Q9P289, sequence (Q9P289 whole entry, looked up): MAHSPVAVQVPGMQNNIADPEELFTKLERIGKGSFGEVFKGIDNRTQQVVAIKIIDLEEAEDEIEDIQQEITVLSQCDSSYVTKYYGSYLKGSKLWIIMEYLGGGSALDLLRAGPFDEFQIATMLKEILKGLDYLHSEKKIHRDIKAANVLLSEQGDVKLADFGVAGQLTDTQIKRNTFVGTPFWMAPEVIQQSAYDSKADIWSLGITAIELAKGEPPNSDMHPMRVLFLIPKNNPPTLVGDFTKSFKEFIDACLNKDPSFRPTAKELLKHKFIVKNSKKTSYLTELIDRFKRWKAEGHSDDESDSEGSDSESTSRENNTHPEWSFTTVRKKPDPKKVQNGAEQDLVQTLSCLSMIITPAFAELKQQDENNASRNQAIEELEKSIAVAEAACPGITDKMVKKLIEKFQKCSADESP
UniProt Q99523, sequence (Q99523 whole entry, looked up): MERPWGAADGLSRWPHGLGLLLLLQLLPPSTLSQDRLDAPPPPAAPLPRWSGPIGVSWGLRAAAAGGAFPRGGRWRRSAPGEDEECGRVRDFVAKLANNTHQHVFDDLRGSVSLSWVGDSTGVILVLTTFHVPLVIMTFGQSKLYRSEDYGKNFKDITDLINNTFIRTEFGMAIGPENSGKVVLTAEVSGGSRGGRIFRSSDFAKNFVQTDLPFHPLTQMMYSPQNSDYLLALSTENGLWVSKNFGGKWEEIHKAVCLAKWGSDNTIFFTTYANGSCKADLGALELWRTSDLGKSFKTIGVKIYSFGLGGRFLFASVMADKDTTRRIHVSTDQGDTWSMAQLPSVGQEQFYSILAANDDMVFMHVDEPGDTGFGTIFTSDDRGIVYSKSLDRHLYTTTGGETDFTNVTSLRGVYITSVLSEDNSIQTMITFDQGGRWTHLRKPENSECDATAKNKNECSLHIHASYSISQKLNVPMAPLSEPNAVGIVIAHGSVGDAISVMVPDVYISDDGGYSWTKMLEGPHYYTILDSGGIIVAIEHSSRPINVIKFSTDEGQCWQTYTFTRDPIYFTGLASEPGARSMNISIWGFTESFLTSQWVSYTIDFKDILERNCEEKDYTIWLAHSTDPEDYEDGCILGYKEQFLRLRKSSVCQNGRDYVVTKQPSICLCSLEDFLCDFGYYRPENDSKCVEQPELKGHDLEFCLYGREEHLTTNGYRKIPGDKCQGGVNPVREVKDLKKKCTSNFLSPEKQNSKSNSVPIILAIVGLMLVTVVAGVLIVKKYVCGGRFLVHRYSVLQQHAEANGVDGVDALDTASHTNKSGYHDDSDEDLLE
UniProt Q16594, sequence (Q16594 whole entry, looked up): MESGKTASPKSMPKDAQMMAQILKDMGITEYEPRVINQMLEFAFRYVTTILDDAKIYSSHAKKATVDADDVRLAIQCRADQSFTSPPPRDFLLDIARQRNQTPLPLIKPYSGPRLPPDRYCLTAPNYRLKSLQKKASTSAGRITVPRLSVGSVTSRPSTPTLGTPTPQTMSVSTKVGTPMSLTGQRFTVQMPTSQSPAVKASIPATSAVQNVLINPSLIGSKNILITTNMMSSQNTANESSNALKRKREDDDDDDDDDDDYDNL

Target | log2 fold change [1] | log2 fold change (volasertib) | log2 fold change [2] | log2 fold change (epoxomicin) | log2 fold change [3] | log2 fold change [4] | log2 fold change [5] | log2 fold change (rosiglitazone) | log2 fold change [6] | log2 fold change [7]
SPAG9 (UniProt O60271) | -0.039 | -0.168 | 0.046 | 0.028 | -0.014 | 0.02 | 0.02 | 0.043 | -0.009 | -0.203
SLC38A9 (UniProt Q8NBW4) | -0.013 | -0.003 | -0.022 | -0.02 | 0.007 | 0.055 | -0.039 | 0.003 | 0.029 | -0.197
SPTBN1 (UniProt Q01082) | 0.009 | -0.163 | 0.079 | -0.024 | -0.048 | 0.013 | 0.018 | 0.001 | 0.081 | 0.048
STARD9 (UniProt Q9P2P6) | -0.024 | 0.238 | -0.029 | 0.022 | 0.064 | 0.008 | 0.075 | 0.015 | 0.507 (active) | -0.098
SLC30A10 (UniProt Q6XR72) | 0 | -0.052 | -0.052 | 0.045 | 0.023 | -0.244 | -0.028 | 0.039 | -0.087 | 0.044
SLIRP (UniProt Q9GZT3) | 0.05 | 0.343 | -0.093 | 0.302 | 0.015 | 0.02 | 0.08 | 0.058 | 0.092 | 0.06
SMCHD1 (UniProt A6NHR9) | 0.009 | -0.326 | 0.098 | -0.189 | -0.015 | -0.085 | 0.032 | -0.118 | -0.023 | -0.144
SORT1 (UniProt Q99523) | -0.984 (active) | -1.34 (active) | -0.013 | 0.032 | -0.028 | 0.007 | 0.003 | 0.008 | -0.028 | -0.582 (active)
SLC4A2 (UniProt P04920) | 0.039 | -0.071 | -0.044 | 0.029 | -0.021 | -0.028 | 0.022 | 0.066 | 0.035 | -0.018
TM9SF2 (UniProt Q99805) | -0.57 (active) | -0.621 (active) | -0.008 | -0.034 | 0.033 | -0.017 | 0.018 | -0.052 | -0.01 | -0.182
TIMM21 (UniProt Q9BVV7) | -0.133 | -0.286 (active) | 0.034 | -0.041 | 0.029 | -0.028 | -0.025 | 0.05 | -0.044 | -0.227
STK26 (UniProt Q9P289) | -0.017 | -0.062 | 0.018 | 0.084 | -0.003 | -0.117 | -0.033 | 0.068 | 0.014 | -0.191
SRSF3 (UniProt P84103) | 0.198 | 0.313 | -0.075 | -0.213 | 0.028 | 0.189 | -0.139 | -0.115 | 0.18 | 0.233
SMAD9 (UniProt O15198) | 0.059 | -0.417 (active) | -0.137 | 0.026 | -0.006 | 0.035 | 0.043 | 0.13 | -0.087 | -0.261
TAF9 (UniProt Q16594) | -0.028 | 0.095 | -0.029 | 0.12 | 0.025 | 0.034 | -0.021 | -0.001 | 0.061 | 0.077
TFAM (UniProt Q00059) | 0.058 | 0.059 | 0.007 | -0.053 | 0.035 | 0.062 | -0.074 | -0.017 | 0.098 | 0.049

Target | log2 fold change [1] | log2 fold change (volasertib) | log2 fold change [2] | log2 fold change (epoxomicin) | log2 fold change [3] | log2 fold change [4] | log2 fold change [5] | log2 fold change (rosiglitazone) | log2 fold change [6] | log2 fold change [7]
SNX9 (UniProt Q9Y5X1) | -0.125 | -0.309 (active) | 0.04 | -0.02 | -0.018 | -0.021 | -0.006 | 0.025 | 0.009 | -0.137
SULT1A1 (UniProt P50225) | -0.159 | -0.445 (active) | 0.091 | 0.026 | -0.056 | -0.106 | 0.105 | 0.025 | 0.072 | -0.208
SP3 (UniProt Q02447) | 0.03 | 0.104 | -0.019 | -0.194 | 0.025 | 0.068 | -0.074 | -0.062 | 0.058 | 0.028
SMAD2 (UniProt Q15796) | -0.067 | -0.347 (active) | 0.065 | 0.11 | -0.032 | -0.014 | 0.014 | 0.078 | -0.158 | -0.018
SRSF4 (UniProt Q08170) | 0.091 | -0.001 | 0.011 | -0.175 | -0.068 | 0.115 | -0.09 | -0.09 | 0.205 | 0.087
SLC25A38 (UniProt Q96DW6) | 0.013 | 0.009 | -0.002 | -0.025 | 0.048 | 0 | -0.02 | -0.028 | -0.017 | -0.048
SPCS2 (UniProt Q15005) | 0.018 | -0.006 | 0.02 | 0.091 | -0.067 | -0.009 | 0.038 | 0.029 | -0.078 | 0.005
SMARCAD1 isoform 2 (UniProt Q9H4L7) | -0.085 | -0.378 (active) | 0.057 | 0.046 | -0.055 | -0.1 | 0.04 | 0.071 | -0.037 | -0.1
THRAP3 (UniProt Q9Y2W1) | 0.03 | 0.098 | -0.137 | -0.093 | -0.013 | 0.101 | -0.026 | -0.007 | 0.025 | -0.058
TAOK3 (UniProt Q9H2K8) | -0.005 | -0.083 | 0.058 | 0.007 | 0.007 | -0.019 | 0.059 | 0.001 | -0.067 | -0.059
SNX3 (UniProt O60493) | -0.071 | -0.147 | 0.107 | -0.033 | -0.176 | 0.057 | 0.077 | 0.018 | 0.116 | -0.319
SPG21 (UniProt Q9NZD8) | -0.082 | -0.615 (active) | 0.065 | 0.315 (active) | -0.013 | 0.037 | 0.018 | 0.123 | -0.098 | -0.21
SNX2 (UniProt O60749) | -0.129 | -0.053 | 0.093 | 0.026 | -0.102 | -0.08 | 0.005 | 0.054 | -0.003 | -0.332 (active)
STK38 (UniProt Q15208) | -0.107 | -0.363 (active) | 0.106 | 0.035 | 0 | 0.003 | 0.059 | 0.05 | -0.005 | -0.068
SMG1 (UniProt Q96Q15) | -0.137 | -0.391 (active) | 0.158 | 0.024 | 0.002 | 0.05 | 0.046 | -0.003 | 0.129 | -0.02
